{
  "source": "ChEMBL document CHEMBL3988442",
  "about": "“University of Dundee, Small-Polar-MMV Screening Library” (2021)",
  "note": "Out of some 48,000 compounds screened, about 13,000 (27%) showed an effect of 50% or more. This is one part of the list.",
  "data": [
    {"system": "Wolbachia pipientis", "assay": "Anti-Wolbachia Cell-Based Screen", "format": "functional", "design": "scale not given: in the data most compounds retested in dose-response had high values", "conditions": "5 µM", "units": {"Percent Effect": "%"}, "values": [
      {"smiles": "CCn1c(CNC(=O)c2ccc(N(C)C)nc2)nc2ccccc21", "Percent Effect": 8.635},
      {"smiles": "COc1ccccc1S(=O)(=O)CCOC(C)C", "Percent Effect": 8.609},
      {"smiles": "Cc1n[nH]c(C)c1NC(=O)CN1CCCC1c1noc(C(C)C)n1", "note": "(stereo not drawn)", "Percent Effect": 106.9},
      {"smiles": "CCOCC(=O)Nc1ncc(I)cc1C", "Percent Effect": -8.606},
      {"smiles": "CC1CCN(S(=O)(=O)c2cccnc2)c2ccccc2S1", "note": "(stereo not drawn)", "Percent Effect": -3.494},
      {"smiles": "O=C(Nc1ccc2c(c1)OCO2)N1CCN(CCn2cccn2)CC1", "Percent Effect": 14.77},
      {"smiles": "COc1cc(CN(Cc2ccccn2)CC(C)C)cc2c1OCO2", "Percent Effect": -37.75},
      {"smiles": "CC(=O)c1c(N(C)C)ccnc1C(F)(F)F", "Percent Effect": -9.795},
      {"smiles": "Cc1ncc(CN(C)C2CCCN(Cc3noc(C4CC4)n3)C2)s1", "note": "(stereo not drawn)", "Percent Effect": 1.76},
      {"smiles": "CC(C)c1ccc(CS(=O)(=O)CC(=O)NCc2ccccc2F)cc1", "Percent Effect": -59.22},
      {"smiles": "CS(=O)(=O)NCC1CCCCN1C(=O)c1ccc(Br)s1", "note": "(stereo not drawn)", "Percent Effect": -1.817},
      {"smiles": "CC(C)=CCN1CC2(CCN(Cc3cccc(C#N)c3)CC2)CC1=O", "Percent Effect": 0.9714},
      {"smiles": "CCN1C(=O)[C@H]2CN(Cc3cccnc3)C[C@H]2C12CCN(C(C)=O)CC2", "Percent Effect": -22.31},
      {"smiles": "CC(=O)OCC1CCCCN1C(=O)c1ccc(Cn2ccnc2)o1", "note": "(stereo not drawn)", "Percent Effect": 0.6554},
      {"smiles": "CSCCC(NC(=O)c1nc(SC)ncc1Cl)C(=O)O", "note": "(stereo not drawn)", "Percent Effect": 130.6},
      {"smiles": "CC1CN(C(=O)C2(c3ccc(F)cc3F)CCOCC2)CCO1", "note": "(stereo not drawn)", "Percent Effect": -18.6},
      {"smiles": "Cc1cc(NC2CCN(CC3CCCO3)CC2)n2nc(C)c(C)c2n1", "note": "(stereo not drawn)", "Percent Effect": 11.1},
      {"smiles": "O=C(NCc1cn2cccnc2n1)C1CC(=O)N(Cc2ccccn2)C1", "note": "(stereo not drawn)", "Percent Effect": -14.07},
      {"smiles": "COCCNCc1cc2c(C)cc(C)cc2n2c(=O)n(C)nc12", "Percent Effect": 88.13},
      {"smiles": "CCn1nc2c(cc1=O)CN(CCCOc1ccc(C#N)cc1)CC2", "Percent Effect": -4.501},
      {"smiles": "CCc1nnsc1C(=O)N(C)Cc1ccco1", "Percent Effect": 13.36},
      {"smiles": "c1cnn(CC2CCCN2c2ncnc3ccsc23)c1", "note": "(stereo not drawn)", "Percent Effect": 77.53},
      {"smiles": "CCn1nc(C)cc1C(=O)OCCNc1ncnc2ccccc12", "Percent Effect": -8.299},
      {"smiles": "Cc1ccc(=O)n(CC(=O)N2CCCC(c3nc(C)c(C)s3)C2)n1", "note": "(stereo not drawn)", "Percent Effect": -3.398},
      {"smiles": "Cc1nc(CNC(=O)C(C)Oc2ccccc2F)no1", "note": "(stereo not drawn)", "Percent Effect": 94.07},
      {"smiles": "O=S(=O)(NCC1CCN(CCN2CCOCC2)C1)c1ccccc1F", "note": "(stereo not drawn)", "Percent Effect": 14.41},
      {"smiles": "Cc1nccn1-c1ccc(C(C)NCc2ncc[nH]2)cc1", "note": "(stereo not drawn)", "Percent Effect": -20.7},
      {"smiles": "Cc1sc2nc(CCN)nc(N3CCC(N4CCCC4)CC3)c2c1C", "Percent Effect": -8.408},
      {"smiles": "CCc1nccn1CCC(=O)N1CC[C@@H](c2ccc(F)cc2)[C@H](O)C1", "Percent Effect": -13.2},
      {"smiles": "CN(C)S(=O)(=O)NCc1nc(-c2cccc(F)c2)c(-c2ccccn2)[nH]1", "Percent Effect": -1.399},
      {"smiles": "CSC(C)C(=O)N1CCCN(c2ncccc2C#N)CC1", "note": "(stereo not drawn)", "Percent Effect": 94.48},
      {"smiles": "CCOc1cccc2c1OCC(C(=O)NS(=O)(=O)c1ccc(C)s1)=C2", "Percent Effect": -6.763},
      {"smiles": "N#Cc1c(N)nc2c(c1C1CCOC1)CCc1cc(O)ccc1-2", "note": "(stereo not drawn)", "Percent Effect": 95.46},
      {"smiles": "CC(=O)Nc1ccc(CN2CCc3[nH]cnc3C2c2ccc(C)o2)cc1", "note": "(stereo not drawn)", "Percent Effect": -0.8872},
      {"smiles": "Cn1nc(CN2CCC(c3ccncc3)CC2)c2c(Cl)cccc21", "Percent Effect": -3.245},
      {"smiles": "Cn1ccnc1-c1nc(NC2CCCC2)ncc1-c1cccc(F)c1", "Percent Effect": 77.55},
      {"smiles": "CC(C)c1nnc2n1CCN(c1nc3ccccc3o1)C2", "Percent Effect": 11.04},
      {"smiles": "COc1ccc2c(c1)C1(CCN(Cc3ccoc3)CC1)N(C)CC2", "Percent Effect": -15.48},
      {"smiles": "Cc1cc(C(C)(O)CNC(=O)c2ccc(Br)o2)c(C)o1", "note": "(stereo not drawn)", "Percent Effect": -12.89},
      {"smiles": "CC(C)n1cnnc1CN(C)C1CCCNC1", "note": "(stereo not drawn)", "Percent Effect": -12.15},
      {"smiles": "O=S(=O)(Nc1cnc(N2CCOCC2)nc1)c1ccc(Cl)cc1", "Percent Effect": -1.506},
      {"smiles": "CC(C)c1nc(C2CCCN(C(=O)CN3CCN(C)CC3)C2)no1", "note": "(stereo not drawn)", "Percent Effect": -17.54},
      {"smiles": "O=C(C1CC1)N1CCC(Nc2nc(O)cc(-c3ccsc3)n2)CC1", "Percent Effect": 99.22},
      {"smiles": "CN1CCN(C(=O)c2cc[nH]c(=O)c2)Cc2ccccc21", "Percent Effect": 113.6},
      {"smiles": "Brc1cc(CNCc2nnc3n2CCC3)cs1.Cl", "Percent Effect": -5.919},
      {"smiles": "CN(Cc1ccccn1)C(=O)CNC(=O)N1CCc2ccccc2C1", "Percent Effect": 97.17},
      {"smiles": "COc1cccc(OCC2CCCN(C(=O)c3ccc(N)nc3)C2)c1", "note": "(stereo not drawn)", "Percent Effect": -26.62},
      {"smiles": "COC(=O)c1ccc(S(=O)(=O)N2CCCn3ncnc32)s1", "Percent Effect": 103.1},
      {"smiles": "CCC(C#N)NC(=O)COC1CCCCC1", "note": "(stereo not drawn)", "Percent Effect": 0.5871},
      {"smiles": "COCc1ccc(CNC(=O)CN2CCc3ccccc32)cc1", "Percent Effect": -11.7},
      {"smiles": "CC(=O)N(Cc1noc(C2CC2)n1)C1CCN(CC(=O)NC2CC2)C1", "note": "(stereo not drawn)", "Percent Effect": 124.3},
      {"smiles": "CCc1ccc(S(=O)(=O)Nc2cnc(N3CCOCC3)nc2)cc1", "Percent Effect": 1.019},
      {"smiles": "Cn1ccnc1CN1CCN(CC(O)c2cccc(F)c2)CC1", "note": "(stereo not drawn)", "Percent Effect": 1.006},
      {"smiles": "CC(=O)N1CCN(C(=O)CNc2ccc3sccc3c2)CC1", "Percent Effect": -10.18},
      {"smiles": "COC(=O)c1ccc(C(=O)NS(=O)(=O)c2cncc(Br)c2)cc1", "Percent Effect": -17.99},
      {"smiles": "CC(C)[C@H]1COC(=O)N1CC(=O)N1CCN(C(=O)c2ccco2)CC1", "Percent Effect": 1.132},
      {"smiles": "Cc1nc(C)c(C(=O)Nc2cccc(CN3CCC(CO)CC3)c2)o1", "Percent Effect": 118.5},
      {"smiles": "CSCC[C@@H](CO)NC(=O)c1ccc2nc(NS(C)(=O)=O)sc2c1", "Percent Effect": 89.36},
      {"smiles": "CCc1ncnc2c1CCN(CCOC)CC2.O=C(O)C(F)(F)F", "Percent Effect": 104.9},
      {"smiles": "O=C(c1ccnnc1)N1C[C@@H]2CN(c3ncccn3)C[C@@H]2C1", "Percent Effect": 15.26},
      {"smiles": "Cn1cncc1-c1nnc([C@H]2CCN(C3CCOCC3)C2)o1", "Percent Effect": -2.913},
      {"smiles": "O=C(NCC1CC1)C1CSCN1S(=O)(=O)c1cccc(F)c1", "note": "(stereo not drawn)", "Percent Effect": -6.551},
      {"smiles": "CCCOc1ccccc1CN[C@@H]1CCC[C@H]1Cc1cc(C)no1.O=C(O)CC(O)(CC(=O)O)C(=O)O", "Percent Effect": 112},
      {"smiles": "Cc1noc(C(C)N2CCN(Cc3cccc(C#N)c3)CC2)n1", "note": "(stereo not drawn)", "Percent Effect": 7.153},
      {"smiles": "CC1c2ccc(F)cc2CCN1C(=O)c1[nH]c(=O)[nH]c(=O)c1N", "note": "(stereo not drawn)", "Percent Effect": 98.7},
      {"smiles": "CC(C)Oc1cccc(CN(C)C(=O)Nc2cccn(C)c2=O)c1", "Percent Effect": -28.92},
      {"smiles": "Cc1cc(C)cc(OCCC(=O)NC2CC(=O)N(C)C2)c1", "note": "(stereo not drawn)", "Percent Effect": -4.77},
      {"smiles": "O=C(NCc1ccccc1CN1CCCC1)Nc1nncs1", "Percent Effect": 6.886}
    ]}
  ]
}
